Assay [1] can be described thus: ATG_NFI_CIS: Attagene CIS-FACTORIAL HepG2 Assay for human Nuclear Factor I (NFI) (AID 2282989). Conditions: HepG2 cis-regulatory reporter, NFI response element transcription; actives raise or lower the signal. The essentials: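 Reporter transcripts were measured by RT-PCR with fluorescent primer extension and capillary electrophoresis 24 h post-treatment. HepG2 cells carried transiently transfected cis-regulated reporter constructs reporting endogenous factor activity; gain or loss fitted against DMSO baseline.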

In assay [2] the target is Myc proto-oncogene protein (Homo sapiens) (UniProt P01106). The assay is described as follows: ATG_Myc_CIS: Attagene CIS-FACTORIAL HepG2 Assay for human Myelocytomatosis (Myc) Proto-Oncogene Transcription Factor (AID 2282990). Conditions: HepG2, Attagene cis-reporter transcription factor activity; actives raise or lower the signal. The essentials: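 HepG2 cells transiently transfected with multiple cis-promoter-driven reporter transcription units, so endogenous TF activity is read. After 24 h compound exposure, reporter mRNA was quantified by RT-PCR, 6-FAM labelling, HpaI digestion and capillary electrophoresis; bidirectional fit versus DMSO.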

A short description of assay [3]: ATG_NF_kB_CIS: Attagene CIS-FACTORIAL HepG2 Assay for human Nuclear Factor Kappa B (NF-kB) (AID 2282991). Conditions: HepG2 Attagene cis-factorial NF-kB reporter mRNA; actives raise or lower the signal. In short, it runs like this: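 Read-out: reporter transcript levels quantified by RT-PCR plus capillary electrophoresis of 6-FAM-labelled, HpaI-cut fragments. Transfected HepG2 cells, 24 h compound exposure, endogenous NF-kB-driven cis element; gain or loss scored versus DMSO.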

The nature of assay [4]: ATG_NRF2_ARE_CIS: Attagene CIS-FACTORIAL HepG2 Assay for human Nuclear Factor Erythroid 2 Related Factor 2 (NFR2) response to Antioxidant Response Elements (ARE) (AID 2282992). Conditions: HepG2 Attagene ARE/NRF2 reporter, transcription factor activity; actives raise or lower the signal. In short, it runs like this:
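Endogenous transcription factor activity read out as reporter transcript levels (RT-PCR plus capillary electrophoresis, fluorescence) in transiently transfected HepG2 cells. Measured at 24 h after dosing; gain or loss of signal fitted versus DMSO.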

Assay [5] can be described thus: ATG_Oct_MLP_CIS: Attagene CIS-FACTORIAL HepG2 Assay for human Octamer-Binding Transcription Factor (Oct) (AID 2282993). Conditions: HepG2 Attagene cis-factorial Oct reporter, mRNA; actives raise or lower the signal. In short, it runs like this: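 Readout is reporter transcript level from RT-PCR with fluorescent primer extension and capillary electrophoresis, fitted in both directions against DMSO. Transfected HepG2 reporter units report endogenous factor activity after 24 h dosing.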

For assay [6], the target named is Cellular tumor antigen p53 (Homo sapiens) (UniProt P04637). The assay is described as follows: ATG_p53_CIS: Attagene CIS-FACTORIAL HepG2 Assay for human p53 Transcription Factor (AID 2282994). Conditions: HepG2 p53 cis-element reporter, Attagene mRNA; actives raise or lower the signal. The essentials:
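Endogenous p53 activity read in transiently transfected HepG2 from a cis-element-driven reporter transcript after 24 h exposure. RNA reverse-transcribed, PCR-amplified, fluorescently labelled and sized by capillary electrophoresis; gain or loss fitted against DMSO baseline.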

Assay [7] in a line: BSK_3C_TissueFactor: BioMAP Diversity Plus: 3C Assay for Tissue Factor Biomarker Activity (AID 2282997). Conditions: BioMAP 3C HUVEC, tissue factor biomarker readout; actives raise or lower the signal. In short, it runs like this: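 After a 24 h chemical exposure of primary human umbilical vein endothelial cells, Tissue Factor levels were quantified by ELISA.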
Assay [8] in a line: BSK_3C_uPAR: BioMAP Diversity Plus: 3C Assay for Urokinase-type plasminogen activator receptor (uPAR) Biomarker Activity (AID 2282998). Conditions: BioMAP 3C HUVEC, uPAR biomarker ELISA; actives raise or lower the signal. In short, it runs like this: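 Cell-surface uPAR on HUVEC (3C system) read by ELISA at 24 h post-treatment, with DMSO as baseline and fitting in both directions. Parallel cultures stained with SRB to flag overt cytotoxicity.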
(An ELISA detects its analyte on a solid surface through an enzyme-linked reagent.)

The nature of assay [9]: BSK_3C_VCAM1: BioMAP Diversity Plus: 3C Assay for Vascular cell adhesion molecule 1 (VCAM1) Biomarker Activity (AID 2282999). Conditions: BioMAP 3C HUVEC, VCAM1 ELISA, cytokine-stimulated; actives raise or lower the signal. The essentials: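 Vascular primary endothelium (human umbilical vein) was exposed to chemicals and assayed 24 h later. VCAM-1 levels came from ELISA, with DMSO serving as baseline for bidirectional fitting.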

The nature of assay [10]: BSK_4H_Eotaxin3: BioMAP Diversity Plus: 4H Assay for Eotaxin 3 Biomarker Activity (AID 2283000).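 For outcome: CCL26 protein level quantified by ELISA in parallel with SRB cytotoxicity check.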 Conditions: primary human endothelial cells (HUVEC); actives raise or lower the signal. The essentials:
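Chemicals were added to human umbilical vein endothelium cultures, and Eotaxin-3 was quantified by ELISA at 24 h. Values were derived by bidirectional fitting with DMSO serving as negative control and activity baseline.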

The target in assay [11] is human Peroxisome Proliferator-activated Receptor alpha (PPARa), PPARA (gene 5465) (UniProt Q07869). The assay is described as follows: ATG_PPARa_TRANS: Attagene TRANS-FACTORIAL HepG2 Assay for human Peroxisome Proliferator-activated Receptor alpha (PPARa) (AID 2283001; active = hit-call score of the fitted dose curve at least 0.9, where 1 is the maximum;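 for AC50: potency for gain of reporter signal over DMSO so agonist or activator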). The essentials:
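Cells (HepG2) are transfected with multiple reporter transcription units, exposed to chemical for 24 h, then total RNA is reverse-transcribed and amplified. Labelled products are quantified by capillary electrophoresis; induction is referenced to DMSO.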

Assay [12] concerns the target human Peroxisome Proliferator-activated Receptor delta (PPARd), PPARD (gene 5467) (UniProt Q03181). As to the kind of experiment: ATG_PPARd_TRANS: Attagene TRANS-FACTORIAL HepG2 Assay for human Peroxisome Proliferator-activated Receptor delta (PPARd) (AID 2283002; active = hit-call score of the fitted dose curve at least 0.9, where 1 is the maximum). In short, it runs like this: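 HepG2 cells transiently transfected with multiplexed GAL4-UAS reporter units and exogenous chimeric NR-Gal4 proteins; 24 h compound exposure. Reporter mRNA measured by RT-PCR, 6-FAM labelling, HpaI digestion and capillary electrophoresis; gain of signal versus DMSO.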

Read-out in assay [13]: Intercellular Adhesion Molecule 1 (ICAM1), ICAM1 (gene 3383)
As to the kind of experiment: BSK_3C_ICAM1: BioMAP Diversity Plus: 3C Assay for Intercellular Adhesion Molecule 1 (ICAM1) Biomarker Activity (AID 2283003). Conditions: primary human endothelial cells (HUVEC); actives raise or lower the signal. In short, it runs like this: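 Chemicals are dosed onto primary human umbilical vein endothelium (3C system). After 24 h, ICAM-1 is measured by ELISA, and responses are fitted bidirectionally relative to DMSO.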

The nature of assay [14]: BSK_3C_Proliferation: Cell Proliferation Assessment in the BioMAP Diversity Plus: 3C Assay (AID 2283006).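 For AC50: potency may reflect either rise or fall in cell number versus DMSO.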 Conditions: primary human endothelial cells (HUVEC). The essentials: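 Cells (human umbilical vein endothelial, sub-confluent) receive test chemical; after 48 h they are fixed in 10% trichloroacetic acid, stained with 0.1% SRB and read at 560 nm. Activity is referenced to DMSO, fitting increases and decreases.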

Assay [15] deals with Nuclear receptor subfamily 1 group I member 2 (Homo sapiens) (UniProt O75469). The assay is described as follows: ATG_PXR_TRANS: Attagene TRANS-FACTORIAL HepG2 Assay for human Pregnane X Receptor (PXR) (AID 2283008; active = hit-call score of the fitted dose curve at least 0.9, where 1 is the maximum). The essentials: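 Transactivation by exogenous PXR–GAL4 fusion measured as reporter transcript induction after 24 h compound treatment of transfected human HepG2 cells. Read-out via RT-PCR and capillary electrophoresis of labelled fragments, fitted upward relative to DMSO.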

The target in assay [16] is Peroxisome proliferator-activated receptor gamma (Homo sapiens) (UniProt P37231). The assay is described as follows: ATG_PPARg_TRANS: Attagene TRANS-FACTORIAL HepG2 Assay for human Peroxisome Proliferator-activated Receptor-gamma (PPARg) (AID 2283007; active = hit-call score of the fitted dose curve at least 0.9, where 1 is the maximum). The essentials: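 Read-out: reporter mRNA induction, detected by fluorescence after RT-PCR and capillary electrophoresis. Transiently transfected human HepG2 liver cells carrying a chimeric NR-Gal4 construct were dosed for 24 h; activity was fitted upward relative to DMSO.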

Assay [17] concerns the target Retinoic acid receptor alpha (Homo sapiens) (UniProt P10276). The assay is described as follows: ATG_RARa_TRANS: Attagene TRANS-FACTORIAL HepG2 Assay for human Retinoic Acid Receptor alpha (RARa) (AID 2283005; active = hit-call score of the fitted dose curve at least 0.9, where 1 is the maximum). The essentials: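 HepG2 cells transiently transfected with multiple reporter units expressing chimeric RARα-GAL4 fusion, with GAL4-UAS-driven reporters. After 24 h compound exposure, reporter mRNA induction quantified by RT-PCR and capillary electrophoresis with fluorescent labeling; gain-of-signal fitted relative to DMSO control.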

Assay [18] has as its target human Retinoic Acid Receptor beta (RARb), RARB (gene 5915) (UniProt P10826). As to the kind of experiment: ATG_RARb_TRANS: Attagene TRANS-FACTORIAL HepG2 Assay for human Retinoic Acid Receptor beta (AID 2283004; active = hit-call score of the fitted dose curve at least 0.9, where 1 is the maximum). In short, it runs like this:
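Transient transfection of HepG2 with multiple reporter units → chemical dosing, 24 h → total RNA isolation → RT with oligo(dT) → reporter-specific PCR, 6-FAM primer extension, HpaI digest → capillary electrophoresis. Positive direction vs DMSO control.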

Assay [19] deals with human RAR-related Orphan Receptor beta (RORb), RORB (gene 6096) (UniProt Q92753). The assay is described as follows: ATG_RORb_TRANS: Attagene TRANS-FACTORIAL HepG2 Assay for human RAR-related Orphan Receptor beta (RORb) (AID 2283010; active = hit-call score of the fitted dose curve at least 0.9, where 1 is the maximum). In short, it runs like this: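 Transfect HepG2 with multiple GAL4-UAS reporter transcription units; dose chemicals for 24 h; isolate RNA, reverse-transcribe and PCR-amplify reporter sequences; label, digest and resolve fragments by capillary electrophoresis; fit increases relative to DMSO.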

Records with an inconclusive call do not appear. Activity calls are given as the source filed them. Rule for the calls, unless noted: active = hit-call score of the fitted dose curve at least 0.9, where 1 is the maximum; inactive = score below 0.9.

Chain of human Peroxisome Proliferator-activated Receptor alpha (PPARa), PPARA (gene 5465) (Q07869 whole entry, looked up): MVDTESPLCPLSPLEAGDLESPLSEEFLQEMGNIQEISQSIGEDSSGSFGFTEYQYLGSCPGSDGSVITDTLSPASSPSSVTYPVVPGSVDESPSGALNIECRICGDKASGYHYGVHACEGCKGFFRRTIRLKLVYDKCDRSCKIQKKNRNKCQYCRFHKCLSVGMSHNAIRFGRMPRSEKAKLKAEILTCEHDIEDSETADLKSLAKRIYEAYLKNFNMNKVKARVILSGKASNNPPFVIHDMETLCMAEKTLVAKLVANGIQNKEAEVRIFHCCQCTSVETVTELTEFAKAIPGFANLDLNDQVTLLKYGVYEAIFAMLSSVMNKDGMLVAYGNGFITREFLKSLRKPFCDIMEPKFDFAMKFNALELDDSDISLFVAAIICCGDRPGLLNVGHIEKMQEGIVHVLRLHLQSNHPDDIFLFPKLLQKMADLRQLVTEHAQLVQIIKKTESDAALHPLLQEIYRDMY
Chain of human Peroxisome Proliferator-activated Receptor delta (PPARd), PPARD (gene 5467) (Q03181 whole entry, looked up, the tested form may be a part): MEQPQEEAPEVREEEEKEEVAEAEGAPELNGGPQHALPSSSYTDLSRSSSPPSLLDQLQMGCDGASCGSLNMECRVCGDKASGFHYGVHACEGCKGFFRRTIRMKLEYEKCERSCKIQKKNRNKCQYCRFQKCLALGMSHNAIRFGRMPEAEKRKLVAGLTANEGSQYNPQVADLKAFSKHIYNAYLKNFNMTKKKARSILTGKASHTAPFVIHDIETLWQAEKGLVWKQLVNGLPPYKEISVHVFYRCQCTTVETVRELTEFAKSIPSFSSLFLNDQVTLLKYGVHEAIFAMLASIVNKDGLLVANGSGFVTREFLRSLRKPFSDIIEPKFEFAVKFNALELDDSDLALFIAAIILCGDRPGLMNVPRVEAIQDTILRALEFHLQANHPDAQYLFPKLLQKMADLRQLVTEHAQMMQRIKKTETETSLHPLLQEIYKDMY
Chain of Myc proto-oncogene protein (Homo sapiens) (P01106 whole entry, looked up): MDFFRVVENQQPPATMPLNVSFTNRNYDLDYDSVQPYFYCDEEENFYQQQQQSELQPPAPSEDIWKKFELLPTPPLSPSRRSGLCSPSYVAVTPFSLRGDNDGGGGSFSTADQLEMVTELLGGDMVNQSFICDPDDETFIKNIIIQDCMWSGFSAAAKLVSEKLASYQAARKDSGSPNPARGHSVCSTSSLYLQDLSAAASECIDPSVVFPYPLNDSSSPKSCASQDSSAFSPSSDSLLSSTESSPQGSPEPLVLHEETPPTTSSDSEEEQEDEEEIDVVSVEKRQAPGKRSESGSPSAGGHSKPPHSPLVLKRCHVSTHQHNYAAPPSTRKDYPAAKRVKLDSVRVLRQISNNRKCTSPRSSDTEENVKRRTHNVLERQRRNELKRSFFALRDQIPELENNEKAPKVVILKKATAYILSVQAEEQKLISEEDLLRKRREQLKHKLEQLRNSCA
Chain of Peroxisome proliferator-activated receptor gamma (Homo sapiens) (P37231 whole entry, looked up, the tested form may be a part): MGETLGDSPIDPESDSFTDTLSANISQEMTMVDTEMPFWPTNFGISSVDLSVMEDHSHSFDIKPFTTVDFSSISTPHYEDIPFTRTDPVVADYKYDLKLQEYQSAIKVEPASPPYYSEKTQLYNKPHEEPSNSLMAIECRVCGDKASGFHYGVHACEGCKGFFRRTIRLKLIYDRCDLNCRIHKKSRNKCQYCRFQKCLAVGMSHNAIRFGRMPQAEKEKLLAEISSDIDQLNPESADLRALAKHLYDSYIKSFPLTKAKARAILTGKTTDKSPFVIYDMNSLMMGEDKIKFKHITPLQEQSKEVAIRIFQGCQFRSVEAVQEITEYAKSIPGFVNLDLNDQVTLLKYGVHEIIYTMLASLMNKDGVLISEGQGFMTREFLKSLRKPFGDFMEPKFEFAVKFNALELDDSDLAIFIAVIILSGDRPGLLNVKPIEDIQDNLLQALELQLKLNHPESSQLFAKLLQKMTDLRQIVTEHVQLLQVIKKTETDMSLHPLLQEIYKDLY
Chain of Nuclear receptor subfamily 1 group I member 2 (Homo sapiens) (O75469 whole entry, looked up, the tested form may be a part): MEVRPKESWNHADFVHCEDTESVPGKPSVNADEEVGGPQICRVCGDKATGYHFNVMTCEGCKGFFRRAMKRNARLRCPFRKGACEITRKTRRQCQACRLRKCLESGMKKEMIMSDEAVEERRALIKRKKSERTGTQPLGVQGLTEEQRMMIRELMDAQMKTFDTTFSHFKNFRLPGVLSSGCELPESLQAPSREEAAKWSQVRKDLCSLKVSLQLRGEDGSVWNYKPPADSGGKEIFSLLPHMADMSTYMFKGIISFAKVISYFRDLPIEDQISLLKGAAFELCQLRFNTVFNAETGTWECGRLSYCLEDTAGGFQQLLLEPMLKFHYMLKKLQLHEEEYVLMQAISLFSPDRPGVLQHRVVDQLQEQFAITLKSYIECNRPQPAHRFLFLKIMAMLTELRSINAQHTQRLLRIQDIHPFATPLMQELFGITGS
Chain of human Retinoic Acid Receptor beta (RARb), RARB (gene 5915) (P10826 whole entry, looked up): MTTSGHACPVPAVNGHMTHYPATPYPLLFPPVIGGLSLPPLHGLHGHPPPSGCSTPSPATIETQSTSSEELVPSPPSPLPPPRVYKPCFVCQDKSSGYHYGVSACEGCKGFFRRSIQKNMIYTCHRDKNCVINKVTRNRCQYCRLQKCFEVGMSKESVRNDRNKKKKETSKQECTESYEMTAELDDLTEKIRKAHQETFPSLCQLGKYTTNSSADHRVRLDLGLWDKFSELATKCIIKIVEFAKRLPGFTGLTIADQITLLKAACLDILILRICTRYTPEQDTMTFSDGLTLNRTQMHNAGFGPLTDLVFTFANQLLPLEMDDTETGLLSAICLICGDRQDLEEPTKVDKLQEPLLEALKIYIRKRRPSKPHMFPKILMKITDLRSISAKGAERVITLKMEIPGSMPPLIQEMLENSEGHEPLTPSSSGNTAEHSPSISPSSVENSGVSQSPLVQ
Chain of Cellular tumor antigen p53 (Homo sapiens) (P04637 whole entry, looked up): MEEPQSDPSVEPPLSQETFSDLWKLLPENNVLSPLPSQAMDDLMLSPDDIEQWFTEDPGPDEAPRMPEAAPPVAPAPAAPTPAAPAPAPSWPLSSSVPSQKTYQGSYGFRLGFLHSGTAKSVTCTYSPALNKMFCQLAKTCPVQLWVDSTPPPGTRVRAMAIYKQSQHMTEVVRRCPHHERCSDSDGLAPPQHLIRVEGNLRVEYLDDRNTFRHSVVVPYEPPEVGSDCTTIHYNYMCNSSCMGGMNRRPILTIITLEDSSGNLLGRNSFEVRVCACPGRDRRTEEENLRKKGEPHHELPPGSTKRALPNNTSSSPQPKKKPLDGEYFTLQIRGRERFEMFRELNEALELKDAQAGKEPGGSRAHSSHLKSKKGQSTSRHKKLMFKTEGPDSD
Chain of Retinoic acid receptor alpha (Homo sapiens) (P10276 whole entry, looked up, the tested form may be a part): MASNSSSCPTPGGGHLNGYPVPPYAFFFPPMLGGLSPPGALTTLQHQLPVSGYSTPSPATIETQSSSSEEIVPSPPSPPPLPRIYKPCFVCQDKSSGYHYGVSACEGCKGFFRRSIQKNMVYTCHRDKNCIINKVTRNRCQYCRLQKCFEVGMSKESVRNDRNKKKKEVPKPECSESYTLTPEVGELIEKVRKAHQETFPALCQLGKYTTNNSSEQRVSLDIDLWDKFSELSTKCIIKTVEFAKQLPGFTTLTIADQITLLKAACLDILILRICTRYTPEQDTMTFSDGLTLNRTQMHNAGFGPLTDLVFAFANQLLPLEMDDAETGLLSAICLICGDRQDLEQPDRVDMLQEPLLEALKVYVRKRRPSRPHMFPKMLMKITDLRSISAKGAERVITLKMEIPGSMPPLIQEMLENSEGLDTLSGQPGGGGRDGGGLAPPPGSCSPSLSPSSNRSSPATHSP
Chain of human RAR-related Orphan Receptor beta (RORb), RORB (gene 6096) (Q92753 whole entry, looked up, the tested form may be a part): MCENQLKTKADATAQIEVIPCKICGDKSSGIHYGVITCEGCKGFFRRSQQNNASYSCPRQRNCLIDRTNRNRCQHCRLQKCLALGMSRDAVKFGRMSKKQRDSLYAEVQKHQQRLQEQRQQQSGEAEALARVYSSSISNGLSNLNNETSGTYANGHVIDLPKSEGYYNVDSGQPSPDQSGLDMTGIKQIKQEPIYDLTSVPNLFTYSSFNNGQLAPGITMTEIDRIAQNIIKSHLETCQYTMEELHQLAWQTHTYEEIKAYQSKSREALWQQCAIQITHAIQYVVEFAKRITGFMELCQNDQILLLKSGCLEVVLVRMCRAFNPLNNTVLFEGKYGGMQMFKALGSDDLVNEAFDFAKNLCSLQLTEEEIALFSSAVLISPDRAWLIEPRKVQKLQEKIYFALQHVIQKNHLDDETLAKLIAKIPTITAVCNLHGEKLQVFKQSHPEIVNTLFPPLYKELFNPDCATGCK

For the compound `CCCCN(CCCC)CCCC`, the result in [1], in assay [2], in assay [3], in assay [4], in assay [5] and in assay [6] was inactive. The outcome in assay [7], in assay [8], in [9], in [10], in [11] and in assay [12] was inactive. Moreover, the outcome in assay [13], in [14] and in assay [15] was inactive.

Consider `Cc1cccc([N+](=O)[O-])c1C`, for which the outcome in assay [1], in assay [2], in assay [3], in assay [4], in assay [5] and in assay [6] was inactive. The result in assay [7], in assay [8], in assay [9], in [10], in [13] and in [14] was inactive. Besides, the compound was called inactive in [16]. Also, the AC50 in assay [15] was 5.4 µM (active).

Regarding `Oc1ccc2c(c1)OC[C@@H](N1CCC(O)(c3ccc(F)cc3)CC1)[C@H]2O`, the compound was called inactive in assay [1], in [2], in assay [3], in assay [6], in assay [8] and in assay [9]. Also, the result in [10], in assay [11], in assay [12], in assay [13], in assay [17] and in assay [14] was inactive. Also, the AC50 in [4] was 23.4 µM (active); in assay [5] it was 27.1 µM (active); in [16] it was 16.5 µM (active); in assay [15], 13.6 µM (active).

Consider `CC(C)(C)c1cc(O)c(C(C)(C)C)cc1O`, for which the AC50 in assay [1] was 30.6 µM (active); in assay [2], 114 µM (active); in assay [4], 30.5 µM (active); in [5] it was 33 µM (active); in assay [7], 7.03 µM (active); in [9], 9.79 µM (active). The AC50 was 6.65 µM (active) in assay [10], 8.74 µM (active) in assay [14], 38.7 µM (active) in [16] and 2.99 µM (active) in assay [15]. For the same compound, the call in assay [3], in assay [6], in [8], in assay [11], in assay [12] and in [13] was inactive. In addition, the outcome in assay [18] and in [17] was inactive.

Turning to `CCCCCCCCCCO`, the call in assay [1], in assay [2], in assay [6], in assay [7], in assay [8] and in assay [9] was inactive. For the same compound, the outcome in assay [10], in assay [13] and in assay [18] was inactive. For the same compound, the half-maximal activity concentration (AC50) was 144 µM (active) in [3]; 158 µM (active) in assay [4]; 173 µM (active) in assay [5]; 128 µM (active) in assay [11]; 33 µM (active) in assay [14]; 41.1 µM (active) in assay [16].

Turning to `CCCCCCCC=O`, the compound was called inactive in [1], in [2], in [3], in assay [4], in [5] and in [6]. In addition, the result in assay [7], in [8], in [9], in assay [10], in assay [11] and in [12] was inactive. For the same compound, the outcome in assay [13], in assay [14], in assay [15] and in assay [19] was inactive. Also, the AC50 in assay [16] is 100 µM (active).

`Cc1ccc(C)c(O)c1C`: the result in assay [1], in assay [2], in assay [3], in assay [4], in assay [5] and in [6] was inactive. The result in assay [8], in assay [9], in assay [10], in assay [11], in assay [12] and in assay [13] was inactive. Also, the call in [18], in [14], in assay [16], in assay [15] and in [19] was inactive.

Broadly, the AC50 is the concentration at which the activity in the assay is half-maximal.

The values are drawn from PubChem BioAssay (EPA / NIEHS).
